Laboratory results as given in ChEMBL document CHEMBL4513141, “CO-ADD screening of NIH (USA) - Clinical Collection” (2021).
Measured potencies and affinities stand elsewhere. Square brackets hold non-standard residues; d marks the D form. Peptide text beside a SMILES is read from it. pGlu = O=C1CC[C@@H](C(=O)O)N1; Thz = O=C(O)[C@@H]1CSCN1

Columns and labels:
Klebsiella pneumoniae = conditions: Concentration 20 uM; ASSAY_TEST Inhibition of Bacterial Growth; detection method Absorption (OD600); MEDIA CAMHB; plate type 384well; NBS; CORNING #3640; time 18 hr
Candida albicans = conditions: 20 µM
Cryptococcus neoformans = conditions: Concentration 20 uM; ASSAY_TEST Inhibition of Fungal Growth; detection method Resazurin; Absorption (OD600-OD570); plate type 384well; NBS; CORNING #3640

Cc1cccc(CN2CCN(C(c3ccccc3)c3ccc(Cl)cc3)CC2)c1.Cl.Cl (centres undefined)
Inhibition (Klebsiella pneumoniae): 10.89% | Inhibition (Candida albicans): 1.13% | Inhibition (Cryptococcus neoformans): -13%

O=C1CC[C@@H](C(=O)N2CSC[C@H]2C(=O)O)N1 [PIDOTIMOD] ([pGlu]-[Thz]-OH)
Inhibition (Klebsiella pneumoniae): 9.73% | Inhibition (Candida albicans): 0.05% | Inhibition (Cryptococcus neoformans): -3.45%

Cl.Cn1c(NCCN(CCO)CCCc2ccc([N+](=O)[O-])cc2)cc(=O)n(C)c1=O
Inhibition (Klebsiella pneumoniae): 3.03% | Inhibition (Candida albicans): 4.73% | Inhibition (Cryptococcus neoformans): -1.07%

C[C@H](N[C@@H](CCc1ccccc1)C(=O)O)C(=O)N1CCC[C@H]1C(=O)O [ENALAPRILAT ANHYDROUS]
Inhibition (Klebsiella pneumoniae): 8.45% | Inhibition (Candida albicans): 2.99% | Inhibition (Cryptococcus neoformans): 1.01%

COc1cc(OC)c(C(=O)CCCN2CCCC2)c(OC)c1.Cl
Inhibition (Klebsiella pneumoniae): 10.87% | Inhibition (Candida albicans): 3.75% | Inhibition (Cryptococcus neoformans): -6.77%

CC[C@]1(O)C[C@@H]2CN(CCc3c([nH]c4ccccc34)[C@@](C(=O)OC)(c3cc4c(cc3OC)N(C)[C@H]3[C@@](O)(C(N)=O)[C@H](O)[C@]5(CC)C=CCN6CC[C@]43[C@@H]65)C2)C1.O=S(=O)(O)O [VINDESINE SULFATE]
Inhibition (Klebsiella pneumoniae): 6.96% | Inhibition (Candida albicans): 3.45% | Inhibition (Cryptococcus neoformans): 0.45%

O=C1N=C([O-])NC1(c1ccccc1)c1ccccc1.[Na+] [PHENYTOIN SODIUM]
Inhibition (Klebsiella pneumoniae): 7.94% | Inhibition (Candida albicans): 2.49% | Inhibition (Cryptococcus neoformans): 1.23%

CC(C)(C)NC(=O)[C@@H]1CN(Cc2cccnc2)CCN1C[C@@H](O)C[C@@H](Cc1ccccc1)C(=O)N[C@H]1c2ccccc2C[C@H]1O.O=S(=O)(O)O [INDINAVIR SULFATE]
Inhibition (Klebsiella pneumoniae): 0.54% | Inhibition (Candida albicans): 2.58% | Inhibition (Cryptococcus neoformans): -4.45%

O.OC[C@H]1O[C@@H](n2cnc3c(NC4CCCC4)nc(Cl)nc32)[C@@H](O)C1O (some centres undefined)
Inhibition (Klebsiella pneumoniae): 3.81% | Inhibition (Candida albicans): 1.81% | Inhibition (Cryptococcus neoformans): -4.95%

C[C@@H]1CN(CCCn2c3ccccc3c3ccccc32)C[C@H](C)N1.Cl.O
Inhibition (Klebsiella pneumoniae): -0.67% | Inhibition (Candida albicans): 0.45% | Inhibition (Cryptococcus neoformans): 2.04%

CC(C)C[C@H](NC(=O)[C@@H](O)[C@H](N)Cc1ccccc1)C(=O)O [UBENIMEX]
Inhibition (Klebsiella pneumoniae): 12.45% | Inhibition (Candida albicans): 0.73% | Inhibition (Cryptococcus neoformans): -0.18%

CCS(=O)(=O)CCn1c([N+](=O)[O-])cnc1C [TINIDAZOLE]
Inhibition (Klebsiella pneumoniae): 6.48% | Inhibition (Candida albicans): 4.29% | Inhibition (Cryptococcus neoformans): -11.27%

COc1ccc(C2CNC(=O)C2)cc1OC1CCCC1 (centres undefined) [ROLIPRAM]
Inhibition (Klebsiella pneumoniae): 19.56% | Inhibition (Candida albicans): 4.38% | Inhibition (Cryptococcus neoformans): -5.22%

O=C(C1CCCCC1)N1CC(=O)N2CCc3ccccc3C2C1 (centres undefined) [PRAZIQUANTEL]
Inhibition (Klebsiella pneumoniae): 12.45% | Inhibition (Candida albicans): 5.72% | Inhibition (Cryptococcus neoformans): -0.79%

CC(C[N+](C)(C)C)OC(N)=O.[Cl-] (centres undefined) [BETHANECHOL CHLORIDE]
Inhibition (Klebsiella pneumoniae): 8.32% | Inhibition (Candida albicans): 0.53% | Inhibition (Cryptococcus neoformans): 0.14%

O=C1C(c2c(O)[nH]c3ccccc23)=Nc2ccccc21
Inhibition (Klebsiella pneumoniae): 6.26% | Inhibition (Candida albicans): 9.69% | Inhibition (Cryptococcus neoformans): -4.77%

CN1CCN(CC/C=C2/c3ccccc3Sc3ccc(S(=O)(=O)N(C)C)cc32)CC1 [THIOTHIXENE]
Inhibition (Klebsiella pneumoniae): 0.07% | Inhibition (Candida albicans): 2.99% | Inhibition (Cryptococcus neoformans): -5.03%

NS(=O)(=O)Cc1noc2ccccc12 [ZONISAMIDE]
Inhibition (Klebsiella pneumoniae): 12.91% | Inhibition (Candida albicans): 3.7% | Inhibition (Cryptococcus neoformans): -5.53%

CC(Oc1c(Cl)cccc1Cl)C1=NCCN1.Cl (centres undefined) [LOFEXIDINE HYDROCHLORIDE]
Inhibition (Klebsiella pneumoniae): 6.35% | Inhibition (Candida albicans): 2.12% | Inhibition (Cryptococcus neoformans): -0.75%

Nc1nc(N)c2nc(-c3ccccc3)c(N)nc2n1
Inhibition (Klebsiella pneumoniae): -1.05% | Inhibition (Candida albicans): 4.35% | Inhibition (Cryptococcus neoformans): 1.8%

NS(=O)(=O)c1cc2c(cc1Cl)N=CNS2(=O)=O [CHLOROTHIAZIDE]
Inhibition (Klebsiella pneumoniae): 4.1% | Inhibition (Candida albicans): 4.39% | Inhibition (Cryptococcus neoformans): -0.92%

CS(=O)(=O)OCCCCOS(C)(=O)=O [BUSULFAN]
Inhibition (Klebsiella pneumoniae): 14.59% | Inhibition (Candida albicans): 3.72% | Inhibition (Cryptococcus neoformans): -1.79%

O=C(O)c1cc(-c2ccc(F)cc2F)ccc1O [DIFLUNISAL]
Inhibition (Klebsiella pneumoniae): 3.43% | Inhibition (Candida albicans): 13.4% | Inhibition (Cryptococcus neoformans): -3.56%

CN1CCN(CCCN2c3ccccc3Sc3ccc(Cl)cc32)CC1.O=C(O)/C=C\C(=O)O.O=C(O)/C=C\C(=O)O [PROCHLORPERAZINE MALEATE]
Inhibition (Klebsiella pneumoniae): 14.2% | Inhibition (Candida albicans): 3.08% | Inhibition (Cryptococcus neoformans): -1.92%

CN(C)CCCN1c2ccccc2Sc2ccc(Cl)cc21.Cl [CHLORPROMAZINE HYDROCHLORIDE]
Inhibition (Klebsiella pneumoniae): 12.47% | Inhibition (Candida albicans): 0.59% | Inhibition (Cryptococcus neoformans): 2.71%

CCC(=C(c1ccccc1)c1ccc(OCCN(C)C)cc1)c1ccccc1
Inhibition (Klebsiella pneumoniae): 0.16% | Inhibition (Candida albicans): 5.96% | Inhibition (Cryptococcus neoformans): 1.89%

COc1cc2c(cc1OC)C(=O)C(CC1CCN(Cc3ccccc3)CC1)C2.Cl (centres undefined) [DONEPEZIL HYDROCHLORIDE]
Inhibition (Klebsiella pneumoniae): 5.21% | Inhibition (Candida albicans): 3.08% | Inhibition (Cryptococcus neoformans): -7.79%

CC(N)C12CC3CC(CC(C3)C1)C2.Cl (centres undefined) [RIMANTADINE HYDROCHLORIDE]
Inhibition (Klebsiella pneumoniae): 8.19% | Inhibition (Candida albicans): 2.89% | Inhibition (Cryptococcus neoformans): -3.72%

COc1ccc(CN2CCN(C(c3ccc(F)cc3)c3ccc(F)cc3)CC2)c(OC)c1OC.Cl.Cl
Inhibition (Klebsiella pneumoniae): -0.73% | Inhibition (Candida albicans): 2.16% | Inhibition (Cryptococcus neoformans): -36.76%

N#Cc1ccc(C(c2ccc(C#N)cc2)n2cncn2)cc1 [LETROZOLE]
Inhibition (Klebsiella pneumoniae): 9.79% | Inhibition (Candida albicans): 2.89% | Inhibition (Cryptococcus neoformans): -8.63%

CCOC(=O)[C@H](CCc1ccccc1)N[C@@H](C)C(=O)N1Cc2ccccc2C[C@H]1C(=O)O.Cl [QUINAPRIL HYDROCHLORIDE]
Inhibition (Klebsiella pneumoniae): 14.37% | Inhibition (Candida albicans): 3.86% | Inhibition (Cryptococcus neoformans): -5.15%

CCCC(CCC)C(=O)O [VALPROIC ACID]
Inhibition (Klebsiella pneumoniae): 1.95% | Inhibition (Candida albicans): 5.05% | Inhibition (Cryptococcus neoformans): -4.42%

COC(=O)Nc1nc2cc(C(=O)c3ccccc3)ccc2[nH]1 [MEBENDAZOLE]
Inhibition (Klebsiella pneumoniae): 11.43% | Inhibition (Candida albicans): 4.65% | Inhibition (Cryptococcus neoformans): 41.35%

COc1nc(C)nc(Cl)c1NC1=NCCN1.Cl [MOXONIDINE HYDROCHLORIDE]
Inhibition (Klebsiella pneumoniae): 3.54% | Inhibition (Candida albicans): 3.01% | Inhibition (Cryptococcus neoformans): 0.52%

COc1ccccc1OCC(O)CN1CCN(CC(=O)Nc2c(C)cccc2C)CC1.Cl.Cl (centres undefined) [RANOLAZINE HYDROCHLORIDE]
Inhibition (Klebsiella pneumoniae): 1.09% | Inhibition (Candida albicans): 1.45% | Inhibition (Cryptococcus neoformans): -5.35%

CC(=O)SCC(Cc1ccccc1)C(=O)NCC(=O)OCc1ccccc1 (centres undefined) [RACECADOTRIL]
Inhibition (Klebsiella pneumoniae): 3.98% | Inhibition (Candida albicans): 5.86% | Inhibition (Cryptococcus neoformans): -6.78%

Cl.O=C1CN2Cc3c(ccc(Cl)c3Cl)N=C2N1 [ANAGRELIDE HYDROCHLORIDE]
Inhibition (Klebsiella pneumoniae): 18.04% | Inhibition (Candida albicans): 3.23% | Inhibition (Cryptococcus neoformans): -6.07%

CCN(Cc1ccncc1)C(=O)C(CO)c1ccccc1 (centres undefined) [TROPICAMIDE]
Inhibition (Klebsiella pneumoniae): 7.31% | Inhibition (Candida albicans): 0.91% | Inhibition (Cryptococcus neoformans): -7.15%

CN(C)CCC(c1ccc(Cl)cc1)c1ccccn1.O=C(O)/C=C\C(=O)O (centres undefined) [CHLORPHENIRAMINE MALEATE]
Inhibition (Klebsiella pneumoniae): 2.46% | Inhibition (Candida albicans): 4.73% | Inhibition (Cryptococcus neoformans): 0.1%

Cc1onc(-c2ccccc2)c1-c1ccc(S(N)(=O)=O)cc1 [VALDECOXIB]
Inhibition (Klebsiella pneumoniae): 13.38% | Inhibition (Candida albicans): 1.13% | Inhibition (Cryptococcus neoformans): 0.76%

COc1ccc2cc(CCC(C)=O)ccc2c1 [NABUMETONE]
Inhibition (Klebsiella pneumoniae): 8.45% | Inhibition (Candida albicans): 5.24% | Inhibition (Cryptococcus neoformans): -7.4%

CCN(CC)CCOc1ccc(C(=C(Cl)c2ccccc2)c2ccccc2)cc1.O=C(O)CC(O)(CC(=O)O)C(=O)O [CLOMIPHENE CITRATE]
Inhibition (Klebsiella pneumoniae): 12.13% | Inhibition (Candida albicans): 7.1% | Inhibition (Cryptococcus neoformans): -20.85%

OCCN1CCN(CCCN2c3ccccc3Sc3ccc(Cl)cc32)CC1 [PERPHENAZINE]
Inhibition (Klebsiella pneumoniae): 14.78% | Inhibition (Candida albicans): 3.82% | Inhibition (Cryptococcus neoformans): 23.91%
